# High-throughput results (PubChem)
# D1 PAM = human D1 dopamine receptor positive modulation; P21728; HEK293 TREx D1 cells, calcium flux, dopamine EC20 potentiation; potentiation, % at 10 µM; 360,000 compounds, 0.036% hits; AID 504651; in the data active = potentiation above about 30%; note: 0% is about no effect
# D1 agonist = activates the human D1 dopamine receptor; HEK293 T-REx D1 cells, calcium flux, agonist mode; activation, % at 2 µM; 360,000 compounds, 1% hits; note: 0% is about no effect
#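 Agonism was scored from calcium flux recorded over 180 s (1 read/s) after pintool compound addition, following a 10-cycle baseline. Cells were inducible force-coupled HEK293 TREx D1, plated overnight at 30 C and loaded with no-wash calcium dye.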
# TRHR ag = activates the human TRH receptor | 360,000 compounds, 0.18% hits | activation, % at 2 µM | P34981 | TRHR cells, calcium flux fluo-8, FDSS agonist mode | AID 493084; note: 0% is about no effect
# Target sequence (P34981 whole entry, looked up): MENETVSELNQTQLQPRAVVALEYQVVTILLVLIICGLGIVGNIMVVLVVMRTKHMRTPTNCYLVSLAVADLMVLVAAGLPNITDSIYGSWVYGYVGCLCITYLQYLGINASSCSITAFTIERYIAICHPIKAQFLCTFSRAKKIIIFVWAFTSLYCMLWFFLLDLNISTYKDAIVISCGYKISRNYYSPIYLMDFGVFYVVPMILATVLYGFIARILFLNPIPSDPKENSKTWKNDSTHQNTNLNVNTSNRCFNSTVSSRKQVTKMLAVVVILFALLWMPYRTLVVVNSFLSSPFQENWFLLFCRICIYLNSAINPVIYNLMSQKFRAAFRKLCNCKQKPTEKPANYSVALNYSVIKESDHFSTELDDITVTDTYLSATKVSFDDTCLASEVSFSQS
#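 Read-out: compound-evoked intracellular calcium rise in TRHR cells, fluo-8 dye, kinetic FDSS fluorescence at 1 s/cycle following a 10-cycle baseline. Cells cultured overnight before dye loading (30 min–1.5 h, RT).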
# D1 antagonist = human D1 dopamine receptor antagonism. P21728. HEK293 TREx D1 cells, calcium flux, dopamine EC80; hits give low values. activity change, negative = inhibition, % at 10 µM. 360,000 compounds, 3.2% hits. AID 504652; in the data active = activity change below about -30%; note: % is set by controls: 0 for no effect and ±100 for the full control effect
#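 Tetracycline-induced HEK293 T-REx cells with force-coupled D1 receptor were loaded with a no-wash calcium dye. Compound was added after a 10 s baseline and read kinetically for 180 s; EC80 dopamine was then added and calcium flux followed another 180 s.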
# TRHR enhancer = allosteric enhancers of human TRH receptor. enhancement, % at 2 µM. 360,000 compounds, 0.66% hits. TRHR cells, fluo-8 calcium fluorescence, EC20 TRH enhancement. AID 493056. P34981; in the data active = enhancement above about 30%; note: 0% is about no effect
#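 TRHR-expressing cells loaded with fluo-8 calcium dye were read kinetically (ex 480/em 530) during compound addition, then stimulated with an EC20 of TRH (10 nM final). Enhancement of the Gq-mediated intracellular calcium response was scored.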
# An asterisk follows results filed as active; . = no result shown; ! = not active in a repeat. Sampled rows, rich in hits. Any-hit rate of the full collection: about 4.7%. Cut-off read from the data, not from the text of the source, unless noted: active = activation above about 30%; inactive = the rest.
SMILES,D1 PAM,D1 agonist,TRHR ag,D1 antagonist,TRHR enhancer
COc1ccc(-c2oc3ncn4nc(COc5cccc(C)c5C)nc4c3c2-c2ccc(OC)cc2)cc1,-3,3,-2,-5,9
Cc1nc2ccccc2c2nc(N)nn12,-10,0,-2,-56*,-8
C=CCn1c(NCc2c[nH]c3ccccc23)nc2ccccc21,-14,1,0,-59*,0
O=C(NCc1ccccc1)Nc1cccn(Cc2cccc(F)c2)c1=O,4,1,-1,9,2
COc1ccc(CNCC(=O)Nc2ccccc2-n2cccc2)cc1,2,12,-1,-20,-4
CCOc1ccc(NC(=O)C(=O)NCCN2CCN(C(=O)c3ccc(C)cc3)CC2)cc1,-1,0,-1,-1,1
Oc1ccc2c(c1)C1CCCC1(N1CCOCC1)O2 (stereo not drawn),-4,2,1,0,-3
CCc1ccccc1Nc1nn2c(=O)c3ccc(C(=O)NC(C)c4ccccc4)cc3nc2s1 (stereo not drawn),-2,0,1,6,-4
O=C(CCCN=C1NS(=O)(=O)c2ccccc21)OCC(=O)c1ccc(F)cc1,2,56*,11,-8,0
O=C(O)c1ccc(Sc2ccccn2)c([N+](=O)[O-])c1,3,2,0,-4,22
Cc1c(-c2nsc(NC(=O)c3cccs3)n2)nnn1-c1ccc(Cl)cc1,-2,13,0,-21,-5
COc1ccc(C2N(C(=O)CN3CCCC3)CCCN2S(=O)(=O)c2ccccc2)cc1 (stereo not drawn),3,32*,-1,8,4
COc1cccc(-c2noc(COc3cccc(C)c3C)n2)c1,-1,25,2,4,6
CC(=O)N1CCN(C(=S)Nc2ccc(SC(F)F)cc2)CC1,-2,1,0,-27,-3
Cc1[nH]cnc1CSCc1ccc(Cl)cc1,-9,36*,0,-4,13
O=c1c2cccnc2[nH]c(=S)n1CCCN1CCN(c2ccccc2F)CC1,-6,2,0,-14,14
CC(NC(=O)c1cc(S(=O)(=O)N2CCOCC2)ccc1F)c1ccc(-n2ccnc2)cc1 (stereo not drawn),-3,1,1,22,7
CC(=O)Nc1nc(C2COc3ccccc3O2)cs1 (stereo not drawn),-2,3,0,-16,-2
CCN(c1ccc(OC)cc1)S(=O)(=O)c1ccc(-c2ccc(=O)[nH]n2)o1,5,8,2,-41*,1
COc1cc(NC(=O)c2cc3ccccc3cc2O)c(OC)cc1Cl,-10,17,5,-58*,-15
O=[S+]([O-])(c1c(F)cccc1F)N1CCN([S+](=O)([O-])c2c(F)c(F)c(F)c(F)c2F)CC1,5,2,-1,4,3
COc1ccc(CCNC(=O)CCCCn2c(=O)c3ccccc3n(Cc3ccc(Cl)cc3)c2=O)cc1OC,0,1,-1,-53*,-32
CC(C)OC(=O)CSc1nnc(-c2cnccn2)n1C,-2,1,0,-35*,3
CCN(CC)S(=O)(=O)c1ccc(C(=O)NC2CC(=O)N(c3ccc4c(c3)OCCO4)C2)cc1 (stereo not drawn),3,-2,0,.,0
CC1CN(C(=O)COC(=O)CSc2ccc(C(N)=O)cc2[N+](=O)[O-])CC(C)O1 (stereo not drawn),8,2,0,4,5
SMILES,D1 PAM,D1 agonist,TRHR ag,D1 antagonist,TRHR enhancer
COc1cccc(CNC(=O)C2CCN(Cc3cc4ccccc4n3Cc3ccc(C)cc3)CC2)c1,2,4,0,20,-6
CC(C)c1ccc(CCNC(=O)CCNS(=O)(=O)c2ccc(Br)cc2)cc1,-1,1,0,8,-4
N#C/C(=C\c1ccc[nH]1)C(=O)Nc1ccccc1F,-5,0,1,-31*,2
Cc1cccc(CNC(=O)c2sc3ncnc(N(C)C4CCCCC4)c3c2C)c1,-2,6,1,-6,-4
COc1ccc(C2C(C(=O)N3CCN(c4ccccc4F)CC3)c3ccccc3C(=O)N2C)cc1 (stereo not drawn),-4,0,0,-83*,6
CCCN(CCC)CCCNC(=O)C1CCCN(Cc2nc(-c3ccc(Cl)cc3)oc2C)C1 (stereo not drawn),-4,21,0,-23,5
Cc1ccc(C2=NN(S(C)(=O)=O)C(c3cccs3)C2)cc1 (stereo not drawn),-11,0,0,-48*,-21
COc1ccc(C(=O)NCc2cc(C)nc3ccccc23)cc1,3,20,0,-4,1
O=C(c1ccccc1)c1ccc2c(c1)OCCOCCOCCO2,6,8,0,3,-3
c1csc(-c2noc(COc3ccc4c(c3)CCCC4)n2)c1,-2,27,0,-39*,10
COc1cccc(NC(=S)NCCC(c2ccccc2)c2ccccc2)c1,-9,20,-2,-50*,6
CCOC(=O)c1[nH]c(C)c(C(=O)NC2CCCCC2)c1C,-5,0,0,-89*,2
COc1ccc(OCc2cc(C(=O)N3CCC(c4ccccc4)CC3)no2)c(Cl)c1,-5,35*,-1,-3,5
CCCN1C(=O)S/C(=C\c2ccc(N3CCOCC3)o2)C1=O,10,34*,20,14,11
C/C(=N\NC(=O)c1c(Cl)c(C)nn1C)c1ccc(NC(=O)COc2ccc(Cl)cc2C)cc1,-16,1,0,-41*,10
Cc1cc(C)cc(NC(=O)c2cnn(-c3ccc(C)c(C)c3)c2C2CCNCC2)c1,-4,12,-2,3,18
COc1cc(NC(=O)C(OC(=O)CNC(=O)c2ccccc2)c2ccccc2)c(OC)cc1Cl (stereo not drawn),-1,1,0,3,-1
